± gives the standard deviation of the averaged measurements.
Assays:
[1] = tested on: DLD1; experiment: cell viability (CellTiter-Glo) relative to plate median (fraction of plate median); higher = more viable cells; conditions: 5 µM; treatment time 24 h; reporter: 7TFP
Outline: (§1)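 On parallel plates, a Tecan F500 reader recorded either firefly luciferase or CellTiterGlo luminescence. The plates held colorectal cancer cells stably transduced with lentiviral TCF/Wnt firefly luciferase reporters (7TFP or TCF4/Wnt), seeded in 384-well format and treated 24 h later with library compounds at a final 5 µM for 24 h. Per-well signals were normalised to the plate median (webcellHTS2, additive, no log transformation), and two independent replicates were averaged.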

[2] = tested on: HCT116; experiment: as above; conditions: 5 µM; treatment time 24 h; reporter: TCF4/Wnt
Outline: as §1

[3] = tested on: SW480; experiment: as above; conditions: 5 µM; treatment time 24 h; reporter: 7TFP
Outline: as §1

[4] = tested on: DLD1; experiment: TCF/Wnt firefly luciferase reporter signal relative to plate median (fraction of plate median); higher = higher Wnt reporter signal; conditions: 5 µM; treatment time 24 h; reporter: 7TFP
Outline: as §1

[5] = tested on: SW480; experiment: as above; conditions: 5 µM; treatment time 24 h; reporter: 7TFP
Outline: as §1

Row | SMILES | cell viability [1] | cell viability [2] | cell viability [3] | TCF/Wnt firefly luciferase reporter signal [4] | TCF/Wnt firefly luciferase reporter signal [5]
1 | CNC(=O)ON=C(C)SC | 1.01 ± 0.021 | 0.928 ± 0.1 | 0.985 ± 0.035 | 0.98 ± 0.029 | 0.933 ± 0.058
2 | C[C@]12C=CC(=O)C=C1CC[C@@H]1[C@@H]2CC[C@]2(C)C(=O)CC[C@@H]12 | 1.07 ± 0.11 | 1.09 ± 0.035 | 1.11 ± 0.078 | 1.08 ± 0.19 | 1.025 ± 0.0071
3 | CC[C@@H](C)C(=O)O[C@H]1[C@H](O)[C@H]2[C@@H](CN3C[C@@H](C)CC[C@H]3[C@@]2(C)O)[C@@H]2C[C@]34O[C@]5(O)[C@@H](OC(=O)[C@](C)(O)[C@@H](C)O)CC[C@@]3(C)[C@@H]5[C@@H](OC(C)=O)[C@@H](OC(C)=O)[C@H]4[C@@]21O (stereo in doubt) | 1.03 ± 0.035 | 1.17 ± 0.085 | 1.08 ± 0.028 | 1.18 ± 0.092 | 1.08 ± 0.071
4 | NCCc1ccc(O)cc1 | 0.964 ± 0.11 | 0.93 ± 0.03 | 0.953 ± 0.036 | 0.993 ± 0.15 | 1.07 ± 0.014
5 | COc1ccc2c3c([nH]c2c1)C(C)=NCC3 | 1.03 ± 0.059 | 0.971 ± 0.069 | 0.999 ± 0.03 | 1.25 ± 0.021 | 1.15 ± 0.071
6 | COc1ccc(C[C@H]2NC[C@H](O)[C@H]2OC(C)=O)cc1 | 0.831 ± 0.052 | 0.513 ± 0.065 | 1.06 ± 0.042 | 0.248 ± 0.011 | 0.357 ± 0.036
7 | COP(=S)(OC)SCn1nnc2ccccc2c1=O | 0.983 ± 0.02 | 0.939 ± 0.049 | 0.955 ± 0.0071 | 0.991 ± 0.13 | 0.903 ± 0.14
8 | Oc1cccc2cccnc12 | 0.9665 ± 0.0035 | 0.967 ± 0.075 | 1.1 ± 0.028 | 1.03 ± 0.09 | 0.793 ± 0.037
9 | O=[N+]([O-])c1cc(O)c(O)c([N+](=O)[O-])c1 | 0.891 ± 0.081 | 0.942 ± 0.096 | 1.03 ± 0.073 | 0.831 ± 0.27 | 0.852 ± 0.044
10 | CC(C)(C)NCC(O)c1ccccc1Cl (stereo not given) | 1.045 ± 0.0071 | 1.04 ± 0.079 | 1.04 ± 0.028 | 0.949 ± 0.027 | 1.06 ± 0.057
11 | CC(C)C[C@H](CN)CC(=O)O | 1.03 ± 0.073 | 1.05 ± 0.1 | 1.04 ± 0.014 | 1.09 ± 0.064 | 0.936 ± 0.011
12 | C[C@@H]1C[C@H](O)[C@@]2(O)[C@]13CC(=O)OC[C@@]2(C)[C@@](C)(O)C(=O)C3 | 1.115 ± 0.0071 | 1.03 ± 0.068 | 1.04 ± 0.021 | 1.05 ± 0.071 | 1.03 ± 0.054
13 | C=C[C@H]1CN2CC[C@H]1C[C@H]2[C@H](OC(=O)OCC)c1ccnc2ccc(OC)cc12 | 1.01 ± 0.06 | 0.911 ± 0.063 | 0.995 ± 0.035 | 0.956 ± 0.013 | 0.98 ± 0.1
14 | CC[C@@]1(O)C[C@H](O[C@H]2C[C@H](N(C)C)[C@H](O)[C@H](C)O2)c2c(cc3c(c2O)C(=O)c2c(O)cccc2C3=O)[C@H]1C(=O)OC | 1.07 ± 0.17 | 0.9035 ± 0.0064 | 1.2 ± 0.12 | 1.4 ± 0.05 | 0.842 ± 0.028
15 | COc1ccc2c(c1OC)C(=O)O[C@@H]2[C@H]1c2cc3c(cc2CCN1C)OCO3 | 1.05 ± 0.042 | 1.1 ± 0.078 | 1.1 ± 0.035 | 1.18 ± 0.05 | 1.04 ± 0.097
16 | NC(N)=NOCC[C@H](N)C(=O)O | 1.08 ± 0.092 | 1.03 ± 0.035 | 1.03 ± 0.035 | 1.05 ± 0.042 | 0.991 ± 0.013
17 | CCCCCCCCC(=O)NCc1ccc(O)c(OC)c1 | 1.04 ± 0.064 | 0.972 ± 0.025 | 0.981 ± 0.056 | 0.792 ± 0.14 | 0.822 ± 0.061
18 | COc1cc2ccc(=O)oc2c2ccoc12 | 0.932 ± 0.077 | 1.01 ± 0.02 | 0.9355 ± 0.0035 | 0.968 ± 0.17 | 0.996 ± 0.063
19 | C=CC[C@]1(O)CC[C@H]2[C@@H]3CCC4=CC(=O)CCC4=C3C=C[C@@]21C | 1.11 ± 0.16 | 0.961 ± 0.052 | 0.963 ± 0.081 | 0.945 ± 0.078 | 0.9875 ± 0.00071

Row | SMILES | cell viability [1] | cell viability [2] | cell viability [3] | TCF/Wnt firefly luciferase reporter signal [4] | TCF/Wnt firefly luciferase reporter signal [5]
20 | COC1=C[C@@H]2[C@@H]3Cc4ccc(OC)c(O)c4[C@]2(CCN3C)CC1=O | 0.973 ± 0.0085 | 0.925 ± 0.017 | 0.987 ± 0.033 | 1.03 ± 0.11 | 0.997 ± 0.16
21 | C=C(C)c1cc2cc(C(C)=O)c(O)cc2o1 | 1.14 ± 0.13 | 1.06 ± 0.071 | 1.07 ± 0.057 | 1.21 ± 0.29 | 1.12 ± 0.085
22 | C=CCSSCC=C | 1.055 ± 0.0071 | 1.045 ± 0.0071 | 1.05 ± 0.078 | 1.1 ± 0.085 | 0.95 ± 0.13
23 | CNc1ccc(C(=O)CC(O)CCC(C)C2OC(=O)CC(O)CC(=O)CC(O)CC(O)CC(O)CC(O)CC3(O)CC(O)C(C(=O)OC)C(CC(O[C@@H]4O[C@H](C)[C@@H](O)[C@H](N)[C@@H]4O)/C=C/C=C/C=C/C=C/C=C/C=C/C=C/C2C)O3)cc1.COC(=O)C1C(O)CC2(O)CC(O)CC(O)CC(O)CC(O)CC(=O)CC(O)CC(=O)OC(C(C)CCC(O)CC(=O)c3ccc(N)cc3)C(C)/C=C/C=C/C=C/C=C/C=C/C=C/C=C/C(O[C@@H]3O[C@H](C)[C@@H](O)[C@H](N)[C@@H]3O)CC1O2 (stereo not given in full) | 0.932 ± 0.096 | 0.959 ± 0.011 | 0.962 ± 0.0085 | 0.85 ± 0.088 | 0.908 ± 0.023
24 | C[C@]12CCC(=O)C=C1C=C[C@@H]1[C@@H]2CC[C@@]2(C)[C@H]1CC[C@@]2(O)CCC(=O)O | 1.02 ± 0.07 | 1.16 ± 0.014 | 1.04 ± 0.028 | 1.01 ± 0.05 | 1.06
25 | Cc1[nH]c2ccccc2c1CN(C)C | 1.05 ± 0.014 | 1.18 ± 0.11 | 1.085 ± 0.0071 | 1.07 ± 0.11 | 1.07 ± 0.057
26 | CCCC(=O)O[C@@H]1[C@@H](C)[C@@]2(O)[C@@H](C=C(CO)C[C@]3(O)C(=O)C(C)=C[C@@H]23)[C@@H]2C(C)(C)[C@]12OC(=O)CCC | 0.9955 ± 0.0021 | 0.991 ± 0.069 | 1.02 ± 0.033 | 1.03 ± 0.1 | 0.984 ± 0.0085
27 | CON1C(=O)[C@H]2NC(=O)[C@]13Oc1cc(O)c(Cl)cc1[C@@H]3SS2 [Aspirochlorine] | 0.736 ± 0.087 | 0.918 ± 0.017 | 0.841 ± 0.026 | 0.981 ± 0.28 | 1 ± 0.035
28 | COc1cc2occc2c2oc(=O)ccc12 | 0.986 ± 0.076 | 0.941 ± 0.11 | 0.95 ± 0.026 | 1.06 ± 0.17 | 0.818 ± 0.11
29 | COc1ccc2[nH]cc(CCN)c2c1 | 1.09 ± 0.078 | 1.06 ± 0.086 | 1.04 ± 0.093 | 0.924 ± 0.095 | 1.06 ± 0.014
30 | N#Cc1c(Cl)c(Cl)c(Cl)c(C#N)c1Cl | 0.687 ± 0.075 | 0.465 ± 0.13 | 1.01 ± 0.052 | 0.293 ± 0.14 | 0.286 ± 0.15
31 | NNCc1ccccc1 | 1.08 ± 0.12 | 1.1 ± 0.13 | 1.06 ± 0.028 | 1.07 ± 0.057 | 1.03 ± 0.093
32 | CN1[C@@H]2CC[C@H]1C[C@@H](OC(=O)[C@H](CO)c1ccccc1)C2 | 1.06 ± 0.14 | 1.09 | 1 ± 0.086 | 0.974 ± 0.11 | 1.05 ± 0.028
33 | OCC(O)Cc1ccc2c(c1)OCO2 (stereo not given) | 1.03 ± 0.095 | 1.04 ± 0.014 | 1.02 ± 0.033 | 0.922 ± 0.091 | 0.985 ± 0.036
34 | CC(C)(C#N)O[C@@H]1O[C@H](CO)[C@@H](O)[C@H](O)[C@H]1O | 0.945 ± 0.078 | 1.06 ± 0.014 | 0.992 ± 0.0014 | 0.953 ± 0.036 | 0.933 ± 0.036
35 | O=C1C[C@@H]2OCC=C3CN4CC[C@]56c7ccccc7N1[C@H]5[C@H]2[C@H]3C[C@H]46 | 1.06 ± 0.14 | 0.963 ± 0.015 | 1.05 ± 0.071 | 0.927 ± 0.044 | 0.997 ± 0.089
36 | CC[C@H](C)[C@H]1O[C@]2(C=C[C@@H]1C)C[C@@H]1C[C@@H](C/C=C(\C)[C@@H](O[C@H]3C[C@H](OC)[C@@H](O[C@H]4C[C@H](OC)[C@@H](O)[C@H](C)O4)[C@H](C)O3)[C@@H](C)/C=C/C=C3\CO[C@@H]4[C@H](O)C(C)=C[C@@H](C(=O)O1)[C@]34O)O2.CO[C@H]1C[C@H](O[C@H]2[C@H](C)O[C@@H](O[C@@H]3/C(C)=C/C[C@@H]4C[C@@H](C[C@]5(C=C[C@H](C)[C@@H](C(C)C)O5)O4)OC(=O)[C@@H]4C=C(C)[C@@H](O)[C@H]5OC/C(=C\C=C\[C@@H]3C)[C@]54O)C[C@@H]2OC)O[C@@H](C)[C@@H]1O | 0.893 ± 0.083 | 0.931 ± 0.0028 | 1.01 | 0.977 ± 0.089 | 0.987 ± 0.033
37 | COC(=O)[C@]1(C)CC[C@]2(C)CC[C@]3(C)C4=CC=C5C(=CC(=O)C(O)=C5C)[C@]4(C)CC[C@@]3(C)[C@@H]2C1 | 0.981 ± 0.0085 | 1.16 ± 0.05 | 1.03 ± 0.014 | 1.11 ± 0.071 | 1.03 ± 0.08
